Assay outcomes from PubChem BioAssay.
Only some compounds are listed: those with a hit (about 7.4% of all), similar ones and a draw of the others.
Rab9 prom act: activates the Rab9 promoter. Potency, µM (doses to about 9.22 µM), without a hit: at the top dose activation, negative = inhibition, usual class: activators. actives 2.8% (n = 320,000). Huh7 Rab9 promoter-luciferase reporter, luminescence, 24 h; note: % of control where 0% means no effect; nearly all actives have a fitted effect of over 60% in size
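Luminescence read-out: Huh7 cells stably expressing Rab9-luciferase, treated 24 h with compound at 37 °C, then lysed with luciferase reagent for 10 min at ambient before reading.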
Luc counter: Kinase-Glo luciferase inhibition (counter-screen); Q27757; Kinase-Glo luciferase, ATP luminescence, 8 min; Potency, µM (series often up to 38.3 µM), inactives show at the highest dose activity change, negative = inhibition, usual class: inhibitors; actives 0.28% (n = 200,000); AID 1379; note: % is set by controls: 0 for no effect and ±100 for the full control effect; nearly all actives have a fitted effect of over 60% in size
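Kinase-Glo luciferase light output from ATP and luciferin was measured with 10 uM ATP, within the enzyme's linear range. Buffer: 50 mM imidazole pH 7.2, 50 mM KCl, 7 mM MgCl2, 0.01% Tween 20, 0.05% BSA; luminescence read after 8 min at ambient temperature.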
NPC1 promoter act: activators of NPC1 promoter; Potency, µM (series often up to 9.22 µM), for the others: at the top dose activation, most hits filed as activators; Huh7 NPC1 promoter luciferase reporter, 24 h; actives 2.4% (n = 320,000); note: % of control where 0% means no effect; nearly all actives have a fitted effect of over 60% in size
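Cells: Huh7 expressing luciferase under the NPC1 promoter, 1500/well. Seeded 2 h, compound added, incubated 24 h at 37 °C. Luciferase reagent, 10 min ambient, then luminescence.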
ELG1 genotox: genotoxicity induction in ELG1-luciferase HEK293T cells; HEK293T ELG1-luciferase reporter, luminescence, 16 h; Potency, µM (titrated, usually from 46 µM), without a hit: at the top dose activity change, positive = activation, usual class: activators; actives 1.3% (n = 330,000); note: % of control where 0% means no effect; nearly all actives have a fitted effect of over 60% in size
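After overnight (16 hr) compound treatment at 37 °C, ELG1-luciferase HEK293T cells were lysed with ONE-Glo; luminescence quantified 30 min later at room temperature.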
FLuc counter: inhibits or activates purified firefly luciferase, miR-21 counter-screen; P08659; Potency, µM (highest dose often 57.5 µM), inactives show at the highest dose activity change, negative = inhibition, most hits filed as inhibitors; purified FLuc, Km substrates, luminescence inhibition; actives 6.9% (n = 360,000); AID 588342;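 note: plate controls were vehicle for no effect and reference inhibitor for full effect; nearly all actives have a fitted effect of over 55% in size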
Target sequence (P08659 whole entry, looked up): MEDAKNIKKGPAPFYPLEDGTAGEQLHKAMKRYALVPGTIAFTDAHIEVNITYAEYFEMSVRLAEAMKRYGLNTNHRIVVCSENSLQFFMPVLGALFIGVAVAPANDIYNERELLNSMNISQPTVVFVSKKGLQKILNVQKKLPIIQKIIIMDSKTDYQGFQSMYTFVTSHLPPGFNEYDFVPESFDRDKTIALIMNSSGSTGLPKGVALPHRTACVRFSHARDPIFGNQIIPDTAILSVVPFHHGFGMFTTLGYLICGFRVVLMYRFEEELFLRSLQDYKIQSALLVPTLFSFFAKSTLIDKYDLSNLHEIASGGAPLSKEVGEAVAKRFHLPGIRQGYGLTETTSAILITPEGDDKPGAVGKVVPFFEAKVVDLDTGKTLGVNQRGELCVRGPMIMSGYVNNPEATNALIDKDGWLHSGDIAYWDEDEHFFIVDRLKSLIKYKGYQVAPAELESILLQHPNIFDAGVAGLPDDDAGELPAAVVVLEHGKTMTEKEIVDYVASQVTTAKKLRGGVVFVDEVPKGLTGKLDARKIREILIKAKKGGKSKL
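Purified P. pyralis luciferase, 10 nM final, with Km-level 10 uM D-luciferin and 10 uM ATP in 50 mM Tris acetate pH 7.5, 10 mM Mg acetate, 0.01% Tween-20, 0.05% BSA; 6-point qHTS titration about 60 µM downward; luminescence read.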
SMN2 splice up: increases expression of the SMN2 splice variant; HEK293 SMN2-luciferase splicing reporter, luminescence, 30-36 h; Potency, µM (highest dose often 46.1 µM), without a hit: at the highest dose activity change, positive = activation, hits mostly activators; actives 2.8% (n = 210,000); AID 1458; note: % of control where 0% means no effect; nearly all actives have a fitted effect of over 55% in size
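HEK293 cells carry an SMN2 minigene-luciferase reporter in which exon 7 inclusion puts luciferase in frame. Cells were seeded at 2000 cells/well, attached for 10-12 hours, then exposed to compounds for 30-36 hours at 37C before ONE-Glo luminescence.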
Starred values were filed as active, the others as inactive; ? = inconclusive; . = no result given; [ ] = another dose, or the depositor's remark. Calls come from the whole dose curve; as a rule, active = well fitted curve in the direction sought with a large enough effect; inconclusive = small, poorly fitted or top-dose-only effect, or another doubt; inactive = no such curve, though single readings can be large; an effect the other way counts as inactive or inconclusive. Potency is the fitted concentration of half-maximal effect.

SMILES	Rab9 prom act	Luc counter	NPC1 promoter act	ELG1 genotox	FLuc counter	SMN2 splice up
O=C(O)c1cc(-c2cccnc2)nc2ccccc12	-1%	.	-2%	2%	-1%	.
CC(=O)N[C@@H](CC(=O)O)C(=O)O	-3%	-1%[17.1 µM]	1%	-5%	1%	8%[20.6 µM]
O=C(Nc1ccc(S(=O)(=O)Nc2cnc3ccccc3n2)cc1)c1ccc(Cl)c([N+](=O)[O-])c1	-1%	.	-2%	1%	-5%	.
CCCOc1ccc(NC(=O)CC2C(=O)N(c3cccc(OC)c3)C(=O)N2Cc2cccs2)cc1 (stereo not given)	.	.	.	.	-12%	.
Oc1ccc(Br)cc1/C=N/N1CCN(Cc2ccccc2)CC1	3%	2%	15%	3%	?	-18%
O=[N+]([O-])c1ccc(N/N=C/c2cccc(O)c2)cc1	28%	.	3%	?	24µM*	.
COCCN1Cc2cccc(C(=O)Nc3cccc(OC)c3)c2C1=O	10%	3%	-1%	2%	-16%	-32%
Cc1ccc(C(=O)O/N=C(\N)c2ccccn2)cc1	1.1µM*	.	0.5µM*	?	0.024µM*	.
COc1ccc(NC(=O)Nc2ccc3c(c2)N(C)C(=O)CS3)cc1OC	-3%	2%	3%	-4%	?	17%
CCCc1cc(=O)n2[nH]c(NCc3ccccc3OC)nc2n1	.	.	.	.	?	3%
COc1cccc(-n2ccnc2SCC(=O)N2CCc3ccccc32)c1	-7%	-3%	-1%	-1%	-2%	-12%
O=C(CCCOc1ccc(Cl)cc1Cl)Nc1ccncc1	0%	-3%	-3%	0%	24µM*	-22%
CC(=O)Nc1ccc(N=Cc2c(O)c(C(=O)Nc3ccccc3)cc3ccccc23)cc1	22%	?	12%	-3%	0.67µM*	-8%
COc1ccccc1Nc1cc(C(=O)NC2CCCC2)c2ccccc2n1	0%	.	1%	1%	12µM*	-6%
Cc1ccc(CSc2ncc(Cl)c(C(=O)Nc3nnc(C)s3)n2)cc1	.	.	.	.	15µM*	-4%
CC(=O)c1ccc(NC(=S)NC(C)c2ccc(Cl)cc2Cl)cc1 (stereo not given)	-9%	3%	-3%	-7%	-5%	-7%
CC1CCCC(NC(=O)C2CCCN2S(=O)(=O)c2cccc3nsnc23)C1C (stereo not given)	-1%	0%	9%	-5%	2%	-9%
Cc1nnc(NC(=O)c2cccc(Br)c2)s1	5%	2%	23%	?	?	-9%
CC(=O)Cc1nsc(NC(=O)c2ccc(-c3ccccc3Cl)o2)n1	8%	-1%	4%	?	11µM*	11µM*
NC(=O)c1c(NC(=O)c2ccccc2C(=O)O)sc2c1CCCC2	5%	.	2%	-6%	17µM*	.
Cc1ccc(/C=N/NC(=O)c2ccoc2C)s1	3.2µM*	?	?	?	15µM*	10µM*
O=C(Nc1nnc(SCc2ccccc2)s1)c1cccs1	21%	-8%	24%	15µM*	?	?
COC(/C=C/Nc1ccc(OC)cc1)=C(C#N)C#N	-24%	-3%	-6%	0%	-1%	13%
CC1=C(C(N)=O)S(=O)(=O)c2ccccc21	0%	.	-1%	-9%	3%	.
CCCCCc1ccc(-c2ccc(=O)[nH]n2)cc1	3%	14%	9%	19%	19µM*	-9%
SMILES	Rab9 prom act	Luc counter	NPC1 promoter act	ELG1 genotox	FLuc counter	SMN2 splice up
CN1CCc2c(sc3c2C(=O)NC(c2ccc(OC(=O)c4ccc(Cl)cc4)cc2)N3)C1 (stereo not given)	.	.	.	.	-15%	-8%
CCCOc1ccc(C(=O)NCCC(=O)NCCCC(=O)O)cc1	-3%	.	-1%	0%	2%	.
COc1ccc(C(=O)/C(=C/c2cccs2)c2nc3ccccc3o2)cc1	3.5µM*	-1%	4µM*	?	-12%	-72%
Cc1nonc1NC(=O)CSc1ccccn1	3%	.	-1%	-1%	0%	.
COc1ccccc1/C=N/NC(=O)CNC(=O)c1ccccc1	-1%	.	4%	-3%	?	.
COCCCNC(=O)C1=CCN(S(=O)(=O)c2ccc(C)cc2)CC1	-3%	.	0%	0%	-1%	.
O=c1c2[nH]c3ccccc3c2ncn1CCC1=CCCCC1	?	0%	2.5µM*	12%	1%	24%
O=C(Nc1nccs1)C1CC(=O)N(CCc2ccc(F)cc2)C1 (stereo not given)	1%	.	-1%	-4%	-1%	.
Cc1ccc(NC(=S)Nc2cccnc2)c(S(=O)(=O)N2CCCCC2)c1	-2%	1%	-6%	-5%	-2%	-20%
Cc1ccccc1OCC(=O)OCC(=O)c1ccc(OCc2ccccc2)cc1	?	5%	?	?	-12%	14µM*
Cc1ccc2[nH]c(O)c(N=NC(=O)c3ccc(NS(=O)(=O)c4cccs4)cc3)c2c1	0%	.	2%	-4%	5.4µM*	.
CCOC(=O)c1c(-c2cccs2)csc1NC(=O)CC(C)C	-2%	-4%	3%	3%	-1%	3%
CCOC(=O)C(C)Sc1nnc(NC(=O)c2ccc3c(c2)OCO3)s1 (stereo not given)	-5%	0%	3%	13%	17µM*	18%
CC(C)c1ccc(NC(=S)N2CCCC2)cc1	2.2µM*	.	2.5µM*	?	24µM*	.
CCOc1ccccc1OCCCn1c(-c2ccc(Cl)cc2)nc2ccccc2c1=O	.	.	.	.	-6%	-15%
CCCSc1nc(N)c2c3c(sc2n1)CN(C)CC3	2%	-2%	9%	?	?	24%
Cc1ccsc1C(=O)OCC(=O)Nc1sccc1C(N)=O	?	-11%	?	7%	5.4µM*	22%
Nn1c(Nc2ccccc2)nc2sc3c(c2c1=O)CCC3	11%	-1%	20%	?	9.5µM*	-51%
CCOC(=O)N1CCN(C(=O)CN(C)S(=O)(=O)c2ccc(Cl)cc2)CC1	-2%	.	3%	-4%	-1%	.
